# Laboratory results published in the supplement of paper PMC8699584.
# Where “and” joins values, the source holds several entries; their conditions need not be identical. Identical values can stand only once. Counter-ions that a name gives are not always drawn. ± gives the standard deviation of the averaged measurements.
# Tests used:
# Molm13 = experiment: cell viability relative to DMSO control (bortezomib = 0%); higher = less growth inhibition; conditions: 10 nM; 72 h
# How it was run: (§1)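 In duplicate runs, a library of 679 approved and investigational compounds in 384-well plates received acute myeloid leukemia cells at 1000 cells per well in 50 µL, with each compound at a single 10 nM dose for 72 h. CellTiter-Glo luminescence, read on an EnVision reader, served as the viability measure. Each plate was normalized by linear regression between DMSO-treated cells (100%) and positive-control-treated cells (0%).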
# Mv4-11 = experiment: as above; conditions: 10 nM; 72 h
# How it was run: as §1
SMILES,cell viability (Molm13),cell viability (Mv4-11)
Cc1cc(N)c2ccccc2[n+]1CCCCCCCCCC[n+]1c(C)cc(N)c2ccccc21 [Dequalinium chloride],92.3 ± 15%,96.3 ± 16%
COc1cc(-c2cc(-c3ccc(N4CCNCC4)cc3)cnc2C)cc(OC)c1OC,111 ± 5.7%,107 ± 3.6%
Cc1ccc(C(=O)N(CCCN)[C@@H](c2nc3cc(Cl)ccc3c(=O)n2Cc2ccccc2)C(C)C)cc1,2.83 ± 14%,6.27 ± 10%
Nc1cc(C(F)(F)F)c(-c2nc(N3CCOCC3)nc(N3CCOCC3)n2)cn1,94.3 ± 30%,109 ± 5.2%
CNC(=O)Nc1cc(Oc2cncc(C)c2)c(-c2ccc(OCC(C)(C)O)nc2)cn1,101.5 ± 0.58%,101 ± 6.8%
Cn1cc(C2=C(c3ccc(Cl)cc3Cl)C(=O)NC2=O)c2ccccc21,96.9% and 84.3%,106% and 108%
COc1ccc([C@@H]2OC[C@H]3[C@@H]2CO[C@@H]3c2ccc(O[C@@H]3O[C@H](CO)[C@@H](O)[C@H](O)[C@H]3O)c(OC)c2)cc1OC [Forsythin],123 ± 20%,102 ± 6.1%
COc1cc(Nc2c(C#N)cnc3cc(OCCCN4CCN(C)CC4)c(OC)cc23)c(Cl)cc1Cl [Bosutinib],112 ± 24%,90.8 ± 17%
CC(C)(C)n1nc(-c2cccc3ccccc23)c2c(N)ncnc21,95.9 ± 9.6%,110 ± 10%
O=C(Nc1cccc(Nc2ncc(Br)c(NCCc3cnc[nH]3)n2)c1)N1CCCC1,73 ± 3.7%,81.16 ± 0.49%
COc1ccc2cc1Oc1ccc(cc1)C[C@H]1c3cc(c(OC)cc3CCN1C)Oc1c(O)c(OC)cc3c1[C@H](C2)N(C)CC3 [(+)-Fangchinoline],116 ± 13%,114 ± 1.3%
CC(C)(C#N)c1ccc(N2C(=O)OCc3cnc4ccc(-c5cnc6ccccc6c5)cc4c32)cc1,93.6 ± 11%,102 ± 9.2%
COc1cc2nccc(Oc3ccc(NC(=O)NC4CC4)c(Cl)c3)c2cc1C(N)=O [Lenvatinib (E7080)],112 ± 6.8%,123 ± 14%
CC#CC(=O)Nc1ccc2ncnc(Nc3cccc(Br)c3)c2c1,99.9 ± 3.4%,98.9 ± 4.2%
O=C(Nc1cccnc1)c1cc(-c2ccnc(F)c2)ccc1OCc1ccccc1,101 ± 20%,105 ± 2.3%
CC1(C)CC[C@]2(C(=O)O)CC[C@]3(C)C(=CC[C@@H]4[C@@]5(C)CC[C@H](O[C@@H]6O[C@H](C(=O)O)[C@@H](O)[C@H](O[C@@H]7OC[C@@H](O)[C@H](O)[C@H]7O)[C@H]6O)C(C)(C)[C@@H]5CC[C@]43C)[C@@H]2C1 [Momordin Ic],87.4 ± 13%,106 ± 5%
"Cc1c(CN2CCN(C(=O)[C@H](C)O)CC2)sc2c(N3CCOCC3)nc(-c3cnc(N)nc3)nc12 [Apitolisib (GDC-0980, RG7422)]",108 ± 2.2%,104 ± 14%
COc1cc2ncnc(Oc3ccc(CC(=O)Nc4cnn(C(C)C)c4)cc3)c2cc1OC,24.8 ± 4.2%,29.8 ± 2.1%
CC(=O)O[C@H]1C(=O)[C@@]2(C)[C@H]([C@H](OC(=O)c3ccccc3)[C@]3(O)C[C@H](OC(=O)[C@H](O)[C@@H](NC(=O)c4ccccc4)c4ccccc4)C(C)=C1C3(C)C)[C@]1(OC(C)=O)CO[C@@H]1C[C@@H]2O [Paclitaxel],-2.33 ± 4.8%,-3.89 ± 0.25%
N#Cc1ccc2[nH]c(O)c(-c3ccc(CN4CCOCC4)cn3)c2c1,112 ± 0.85%,106 ± 5.3%
CCCCCCCCCCCCC/C=C/[C@H](O)[C@@H](N)CO [L-threo-Sphingosine C-18],94 ± 9.1%,113 ± 2.5%
Cc1ccc([N+](=O)[O-])cc1S(=O)(=O)N(C)/N=C/c1cnc2ccc(Br)cn12 [PIK-75 (hydrochloride)],94.7 ± 11%,92.2 ± 7.8%
Cc1ccc(NC(=O)c2ccc(CN3CCN(C)CC3)cc2)cc1Nc1nccc(-c2cccnc2)n1 [Imatinib (mesylate)],111 ± 16%,121 ± 22%
N#Cc1cccc(-c2c[nH]c3ncnc(N4CCOCC4)c23)c1,109 ± 23%,100 ± 8.2%

SMILES,cell viability (Molm13),cell viability (Mv4-11)
Cc1cc(O)c2c(c1)C(=O)c1cc(O)cc(O)c1C2=O [Emodin],91.2 ± 7.2%,99.1 ± 2.6%
COc1cc2/c(=N/c3ccc(Br)cc3F)nc[nH]c2cc1OCC1CCN(C)CC1 [Vandetanib (ZD6474)],116 ± 22%,117 ± 41%
O=C(NOCC1CC1)c1ccc(F)c(F)c1Nc1ccc(I)cc1Cl,105 ± 1.4%,95.7 ± 9.2%
C[C@H]1[C@H](C)CC[C@]2(C(=O)O)CC[C@]3(C)C(=CC[C@@H]4[C@@]5(C)C[C@@H](O)[C@H](O)C(C)(C)[C@@H]5CC[C@]43C)[C@H]12 [Corosolic acid],113 ± 26%,106 ± 11%
O=C1Cc2c([nH]c3ccc(Br)cc23)-c2ccccc2N1 [KenPaullone],91.6 ± 2.8%,95.2 ± 16%
N#CC[C@H](C1CCCC1)n1cc(-c2ncnc3[nH]ccc23)cn1 [Ruxolitinib],105 ± 10%,111.1 ± 0.83%
COc1cc2c(Nc3ccc(NC(=O)c4ccccc4)cc3)ncnc2cc1OCCCN1CCOCC1,87.8 ± 50%,120 ± 19%
CCS(=O)(=O)N1CC(CC#N)(n2cc(-c3ncnc4[nH]ccc34)cn2)C1 [Baricitinib†(Phosphate)],112 ± 13%,115 ± 5.4%
CNC(=O)c1cccc(-c2ccc3c(N4CCOC[C@@H]4C)nc(N4CCOC[C@@H]4C)nc3n2)c1,83.69 ± 0.63%,98.5 ± 20%
CC(C)n1nc(-c2cc3cc(O)ccc3[nH]2)c2c(N)ncnc21,103 ± 11%,96.2 ± 30%
CCN(CC)CC(=O)Nc1c(C)cccc1C [Lidocaine Hydrochloride hydrate],111 ± 18%,113 ± 8.3%
N#Cc1c(Oc2ccc(F)c(NC(=O)Cc3cccc(C(F)(F)F)c3)c2)ccc2nc(NC(=O)C3CC3)sc12,105 ± 12%,114 ± 6.7%
Cc1ccc(NC(=O)c2ccc(CN3CCN(C)CC3)cc2)cc1Nc1nc(-c2cccnc2)cs1 [Masitinib (AB1010)],98.2 ± 12%,116 ± 26%
CN(C)S(=O)(=O)c1ccc2c(c1)/C(=C/c1cc3c([nH]1)CCCC3)C(=O)N2,113 ± 3.4%,109 ± 1.4%
CC1(C)CNc2cc(NC(=O)c3cccnc3NCc3ccncc3)ccc21 [Motesanib (AMG-706)],106 ± 20%,107 ± 5.2%
N#CC(=Cc1ccc2[nH]ccc2c1)C(N)=C(C#N)C#N,104 ± 20%,103.5 ± 0.36%
CNc1nc(Nc2cn(C(C)(C)C#N)nc2C)ncc1C(F)(F)F,109 ± 2.8%,117 ± 11%
Cc1ccc(-c2csc3ncnc(SCCC(=O)O)c23)cc1,108 ± 3.3%,117 ± 10%
Oc1cc(O)cc(/C=C/c2ccc(O)c(O)c2)c1 [Piceatannol],101 ± 6.1%,108 ± 11%
CCOc1cc(N2CCC(O)CC2)ccc1Nc1ncc2c(n1)N(C)c1ccccc1C(=O)N2C,98.8 ± 5.5%,98.8 ± 2%
O=C1NC(=O)C(c2c[nH]c3ccccc23)=C1c1c[nH]c2ccccc12 [Bisindolylmaleimide IV],105 ± 5.2%,100 ± 2.6%
O=C1NC(=O)/C(=C/c2cccc(C(F)(F)F)c2)S1,112 ± 15%,119 ± 17%
COc1ccc(C2CC(=O)c3c(O)cc(OC4OC(COC5OC(C)C(O)C(O)C5O)C(O)C(O)C4O)cc3O2)cc1OC (stereo not given) [Methyl hesperidin],109 ± 12%,117 ± 20%
O=C(Nc1cc(C(F)(F)F)ccc1N1CCCCC1)c1ccncc1,99.5 ± 9.8%,129 ± 17%

SMILES,cell viability (Molm13),cell viability (Mv4-11)
CNC(=O)c1ccccc1Nc1cc(Nc2ccc(N3CCOCC3)cc2OC)ncc1C(F)(F)F,105 ± 16%,109 ± 25%
Nc1ncnc2n[nH]c(Nc3ccc(F)cc3)c12,102 ± 11%,105 ± 3.4%
CNC(=O)c1ccc(-c2cnc3ncc(Cc4ccc5ncccc5c4)n3n2)cc1F,109 ± 3.6%,108 ± 6.8%
CS(=O)(=O)c1ccc(-c2nc(-c3ccc(F)cc3)c(-c3ccncc3)[nH]2)cc1,108 ± 14%,100.3 ± 0.91%
Cc1c(F)cc(C(=O)NC2CC2)cc1-c1ccc(C(=O)NCC(C)(C)C)cn1,92.1 ± 8%,118 ± 20%
C[C@@H]1O[C@@H](Oc2cc(O)c3c(=O)c(O[C@@H]4O[C@@H](C)[C@H](O)[C@@H](O)[C@H]4O)c(-c4ccc(O)cc4)oc3c2)[C@H](O)[C@H](O)[C@H]1O [Kaempferitrin],114 ± 10%,105 ± 3.1%
O=C(NOC[C@H](O)CO)c1ccc(F)c(F)c1Nc1ccc(I)cc1F,89.4% and 96.2%,95.5% and 86.8%
O=S(=O)(NCCNC/C=C/c1ccc(Br)cc1)c1cccc2cnccc12 [H-89 (hydrochloride)],114 ± 19%,109 ± 5.8%
N[C@@H]1CCCN(c2c(/C=C3\SC(=O)NC3=O)cccc2-c2ccccc2)C1,103 ± 1.3%,125 ± 9.2%
CN1CCN(c2cccc(Nc3nc4c(-c5ccc(S(C)(=O)=O)cc5)cccn4n3)c2)CC1,118 ± 14%,101 ± 7.2%
Cc1cc(Nc2nn(-c3ccccc3)c(=O)c3ccccc23)n[nH]1 [Phthalazinone pyrazole],94.1 ± 9.4%,101 ± 15%
O=C1Nc2ccc(CN3C(=O)CSC3=O)cc2/C1=C/c1cc(CN2CCOCC2)c[nH]1,92.3 ± 7.1%,110 ± 8.4%
Cn1cc(-c2ccc3nnc(Sc4ccc5ncccc5c4)n3n2)cn1,127 ± 6.4%,104 ± 4.2%
O=c1ncn2nc(Sc3ccc(F)cc3F)ccc2c1-c1c(Cl)cccc1Cl,89.6 ± 1.7%,108 ± 6.4%
COc1ccc(S(=O)(=O)Nc2ccccc2CN(C)C/C=C/c2ccc(Cl)cc2)cc1 [KN-92 (hydrochloride)],129 ± 18%,109 ± 10%
O=C(O)CN1C(=O)c2c(I)c(I)c(I)c(I)c2C1=O,126 ± 38%,107 ± 3.2%
Nc1ncnc2c1c(-c1cccc(OCc3ccccc3)c1)cn2C1CC(CN2CCCC2)C1 (stereo not given),103 ± 13%,96.5 ± 2.5%
N#Cc1c(O)c2c(-c3ccc(-c4ccccc4O)cc3)csc2[nH]c1=O,111 ± 27%,93.9 ± 14%
N=C(N)NC(=N)NCCc1ccccc1 [Phenformin hydrochloride],91.3 ± 30%,107 ± 19%
Nc1nc(O)c2ncn(CCC(CO)CO)c2n1 [Penciclovir],111 ± 8%,104 ± 2.1%
Nc1ncnc2c1ncn2C1OC(COP(=O)(O)O)C(O)C1O (stereo not given) [Adenosine 5'-monophosphate monohydrate],102 ± 34%,97.2 ± 0.99%
COc1cc(N2CCC(N3CCN(C)CC3)CC2)ccc1Nc1ncnc(Nc2ccccc2S(=O)(=O)C(C)C)n1,96.5 ± 3.9%,98.6 ± 15%
